In the library only some 12% were active in any assay of this set; here they are far more common.
m-calpain inh: blocks pig calpain II enzyme activity. hit rate 0.37% among 220,000. purified calpain II, fluorogenic peptide substrate, 30 min. inhibition, % at 16 µM. AID 1236;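 active = inhibition above about 50%, limit read from the data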
ROMK primary: human ROMK K+ channel modulation, primary screen. B-score at 10 µM. P48048. Tet-inducible ROMK, thallium flux fluorescence; actives lie on both sides. hit rate 2% among 130,000. AID 1918;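 active = signal ratio slope over the read window, or its plate-corrected B-score, at least 3 SD from the plate mean, either direction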;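 note: B-score of the F/F0 ratio slope over 7 to 12 s after thallium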
Target sequence (P48048 whole entry, looked up): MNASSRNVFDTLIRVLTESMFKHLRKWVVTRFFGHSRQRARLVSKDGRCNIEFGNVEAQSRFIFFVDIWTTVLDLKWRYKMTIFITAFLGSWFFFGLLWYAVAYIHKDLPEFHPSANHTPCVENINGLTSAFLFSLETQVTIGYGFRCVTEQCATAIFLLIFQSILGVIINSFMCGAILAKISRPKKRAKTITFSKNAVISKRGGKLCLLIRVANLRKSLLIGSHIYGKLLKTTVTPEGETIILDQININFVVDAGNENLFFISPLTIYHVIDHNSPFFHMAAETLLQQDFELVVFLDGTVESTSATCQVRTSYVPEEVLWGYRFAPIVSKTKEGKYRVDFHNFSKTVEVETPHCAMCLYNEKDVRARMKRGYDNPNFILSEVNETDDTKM
WT yeast gro inh: growth inhibition of WT yeast, mitochondrial fusion screen; hit rate 2.1% among 190,000; mitochondrial fusion phenotypic screen, WT strain; AID 1362; inhibition, % at 10 µM; in the data active = inhibition above about 58%; tested in S. cerevisiae
Cl transport mod: modulators of human KCC2 chloride dependent transport; Q9H2X9; KCC2 cells, thallium flux FluoZin-2 fluorescence; B-score of Tl+ flux slope (higher = more flux/activation; lower = inhibition) at 10 µM; hit rate 2.2% among 190,000;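 active = thallium flux slope and its plate-corrected score both differing from the plate sample mean at a set confidence after two filtering rounds, in either direction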;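 note: slope of fluorescence scaled to starting intensity during 10 to 20 s after thallium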
Lmaj promast: Leishmania major promastigote growth inhibition; Leishmania major promastigotes, resazurin fluorescence viability; inhibition, % at 10 µM; hit rate 9% among 200,000; AID 1063; in the data active = inhibition above about 50%;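 note: promastigotes grown with compound for 44 hours at 28 °C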
The depositor's hits bear a star; i = inactive; nt = no result shown.

SMILES	m-calpain inh	ROMK primary	WT yeast gro inh	Cl transport mod	Lmaj promast
CC/C(Cc1ccccc1)=N\NC(=O)c1cc(C)oc1C	-8.6	nt	-17.5	-0.163	-11.0
c1ccc2c(c1)CC/C2=N/Nc1nc2ccccc2[nH]1	24.2	0.961	76.7*	-1.16	100.2*
Cc1ccc2nc(NC3=NCN(Cc4ccc5c(c4)OCO5)CN3)nc(C)c2c1	nt	nt	nt	nt	100.5*
CC(=O)Nc1ccc(NC(=O)CN(C)CCC#N)cc1	27.4	nt	-2.2	nt	4.2
CC1CSc2n(-c3cccc(C(F)(F)F)c3)cc(-c3ccccc3)[n+]21 (stereo not drawn)	11.9	-0.628	-1.8	0.712	86.8*
Cc1c(-c2ccccc2)nc2ccccc2c1C(=O)Oc1ccc([N+](=O)[O-])cc1	-0.5	nt	2.2	0.0285	50.5*
c1ccc(Cc2nnc3sc(-c4ccco4)nn23)cc1	-74.3	nt	4.7	-0.0163	-7.8
OCCC1CN(Cc2ccn[nH]2)CCN1Cc1ccc(F)c(F)c1 (stereo not drawn)	-16.8	1.64	6.5	nt	-4.5
Cc1ccc(N2C(=O)Nc3ccccc3C2(O)C(=O)N2CCN(c3ccccn3)CC2)cc1C (stereo not drawn)	-3.7	0.551	-6.9	1.38	31.1
Cc1cc(C)nc(N2CCCC(C(=O)Nc3nnc(C)s3)C2)n1 (stereo not drawn)	-61.1	nt	1.9	nt	2.1
CCOc1ccc(NC2=NCC(=O)N2CCc2ccccc2)cc1	6.8	-0.876	18.4	-1.16	1.1
COc1ccc(-c2noc(-c3ccccc3C(=O)Nc3cccnc3)n2)cc1OC	-19.2	-1.46	4.3	nt	70.5*
CCSc1nnc(-c2cccc(S(=O)(=O)N(C)C)c2)n1-c1cc(OC)ccc1OC	-4.3	nt	-17.8	-0.309	-3.6
COc1cc(C(=O)Oc2cccc(C)c2)cc(OC)c1OC	-9.7	nt	6.0	0.674	-7.3
COc1ccc(Nc2nc(C)c3ccccc3n2)cc1	13.2	nt	1.1	-1.78	34.3
CN(Cc1ccccc1)c1ncnc2ccc(Br)cc12	9.4	-4.68*	21.4	-2.77	13.4
CCN(CC)S(=O)(=O)c1ccc2c(c1)N(CC(=O)NCCc1ccc(S(N)(=O)=O)cc1)C(=O)CO2	-2.3	0.85	-17.5	2.35	-7.3
O=c1[nH]c(-c2ccccc2F)nc2c1sc(=S)n2Cc1ccccc1	21.8	nt	-8.3	0.299	2.8
O=C(Nc1sc2c(c1-c1nc3ccccc3[nH]1)CCCC2)C1CCCC1	-62.7	nt	17.0	0.279	87.5*
O=S(=O)(NC1CC1)c1cccc(S(=O)(=O)N2CCCC2)c1	-5.3	0.658	-13.9	nt	-1.8
COC(=O)c1ccc(NC(=O)CN(Cc2ccc(Cl)cc2)S(C)(=O)=O)cc1	-14.3	nt	6.4	-0.174	100.2*
COc1ccc(-c2nc(NC(=O)CCNC(=O)c3ccco3)sc2C)cc1	52.4*	-2.37	-35.2	-0.324	44.7
CC(C)(C)CC(=O)Nc1cc(S(=O)(=O)N2CCCCCC2)ccc1Cl	2.3	-1.61	15.0	-0.508	5.0
COCCCNC(=O)Nc1ccc(Br)cc1Cl	2.9	nt	9.9	-0.723	-6.7
CN(C)CCCN(Cc1cc2cc3c(cc2[nH]c1=O)OCO3)C(=S)Nc1cccc(Cl)c1	-137.3	-1.41	-18.0	-0.339	92.8*
SMILES	m-calpain inh	ROMK primary	WT yeast gro inh	Cl transport mod	Lmaj promast
O=[N+]([O-])c1cc(C(F)(F)F)ccc1NCCc1c[nH]c2ccc(O)cc12	52.4*	nt	78.5*	nt	3.0
CCN(CC)c1ccc2cc(C(C)=O)c(=O)oc2c1	-27.6	nt	-2.3	i	10.6
CCOC(=O)c1ccc(NC(=O)c2ccc(OC(C)C)c(OC)c2)cc1	4.8	0.075	9.1	0.495	7.6
COC(=O)c1cn(C(=O)c2ccc(C)cc2C)c2ccccc12	18.8	0.621	60.5*	-0.183	15.0
CN(C)CCCN(C(=O)c1sc2ccccc2c1Cl)c1nc2ccc(F)cc2s1	14.8	nt	63.5*	-2.27	71.7*
O=c1c2c([nH]c3ccccc13)CCCCCC2	17.1	nt	15.3	0.115	63.6*
NC(N)=NN=C1CCCCCCCCCCC1	-16.7	nt	nt	-0.248	nt
CCOC(=O)c1ccc(NC(=S)NCCc2ccccc2)cc1	11.6	nt	11.8	nt	43.8
Cc1nc2ccccc2c(=O)n1/N=C/c1cn(-c2ccccc2)nc1-c1cccs1	-4.7	nt	25.0	-1.06	56.4*
NC(=S)n1[nH]c(-c2ccc([N+](=O)[O-])cc2)c(N=Nc2cccc(Cl)c2)c1=O	-169.6	-0.526	74.7*	5.84*	46.6
